{"source": "PubChem BioAssay (EPA / NIEHS)", "note": "Where “and” joins values, the source holds several entries; their conditions need not be identical. Equal entries are not always repeated. Calls of active or inactive are those of the source. The calls were made as follows: active = hit-call score of the fitted dose curve at least 0.9, where 1 is the maximum; inactive = score below 0.9."}
{"read-out": "TIMP metallopeptidase inhibitor 1 (TIMP1), TIMP1 (gene 7076)", "assay": "BSK_MyoF_TIMP1: BioMAP Diversity Plus: MyoF Assay for TIMP metallopeptidase inhibitor 1 (TIMP1) Biomarker Activity (AID 2284269)", "conditions": "primary human lung fibroblasts", "protocol": "BSK_MyoF is a cell-based, multiplexed-readout assay that uses lung fibroblasts, […], with measurements taken at 24 hours after chemical dosing in a microplate: 96-well plate.BSK_MyoF_TIMP1 is an assay component measured in the BSK_MyoF assay. It measures TIMP-1 antibody related to regulation of gene expression using ELISA technology.Data from the assay component BSK_MyoF_TIMP1 was analyzed at the endpoint, BSK_MyoF_TIMP1, in the positive analysis fitting direction relative to DMSO as the negative control and baseline of activity. Using a type of binding reporter, gain or loss-of-signal activity can be used to understand protein changes. To generalize the intended target to other relatable targets, this assay endpoint is annotated to the 'protease' intended target family, where the subfamily is 'matrix metalloproteinase'.\nThe levels of cell surface (or secreted, indicated by the prefix \"s\") biomarker endpoints were measured by ELISA. Overt cytotoxicity to cells in confluent adherent cultures (all systems other than the BT system) was assessed by measuring total protein levels using sulforhodamine B (SRB) staining in parallel cultures at the time of biomarker measurements, indicated as SRB endpoints. For proliferation assays for adherent cell types, individual cell types are cultured at sub-confluence and relative cell numbers quantified by SRB staining at time points optimized for each system (48 h: 3C and CASM3C systems; 72 h: BT and HDF3CGF systems; 96 h: SAg system). SRB was performed by staining cells with 0.1% SRB after fixation with 10% TCA and reading wells at 560 nm.Viability and proliferation of PBMC (T cells) was quantified by Alamar Blue reduction for the SAg and BT systems. For PBMC viability (referred to as PBMC Cytotoxicity within the assay endpoint names), cells were plated (75,000/well in a 96-well plate) and then chemical samples added for 1 h before addition of activators, SEB and TSST-1 (20 ng/mL final concentration each). Cells were incubated for 90 h. Then, Alamar Blue (20 uL/well) (Invitrogen, Cat DAL1100) was added for 6 h, and the plates were read with a fluorescence microplate reader at 546/580 nm (excitation/emission). For PBMC proliferation, cells were plated and activated as above but incubated for only 16 h prior to addition of Alamar Blue. Plates were read after 6 h."}
{"smiles": "CCc1c(Br)c(Br)c(Br)c(Br)c1Br", "outcome": "inactive"}
{"smiles": "COC(=O)CCC(F)(F)C(F)(F)C(F)(F)C(F)(F)F", "outcome": "inactive"}
{"smiles": "FC(F)(F)C(F)(F)CNCC(F)(F)C(F)(F)F", "outcome": "inactive"}
{"smiles": "C=CC(=O)OCC(F)(F)C(F)(F)C(F)(F)C(F)(F)COC(=O)C=C", "AC50": "14.1 µM (active) and 18.7 µM (active)"}
{"smiles": "FC(F)(F)C(F)(F)C(F)(F)C(F)(F)C(F)(F)C(F)(F)CCS", "outcome": "inactive"}
{"smiles": "CC(=O)Nc1ccc(N=Nc2cc(C)ccc2O)cc1", "outcome": "inactive"}
{"smiles": "C=CC(=O)OCC(F)(F)C(F)(F)C(F)(F)C(F)(F)C(F)(F)C(F)(F)C(F)(F)F", "outcome": "inactive"}
{"smiles": "O=C(O)C(F)(F)C(F)(F)C(F)(F)C(F)(F)C(F)(F)C(F)(F)C(F)(F)C(F)(F)C(F)(F)C(F)(F)C(F)(F)C(F)(F)C(F)(F)F", "outcome": "inactive"}
{"smiles": "FC(F)(F)C(F)(F)C(F)(F)C(F)(F)C(F)(F)CCI", "outcome": "inactive"}
{"smiles": "CCCCOCCOCCOC(=O)CCCCC(=O)OCCOCCOCCCC", "outcome": "inactive"}
{"smiles": "OCC(F)(F)C(F)(F)C(F)(F)C(F)(F)C(F)(F)C(F)(F)F", "outcome": "inactive"}
{"smiles": "O=P(O)(O)OCCC(F)(F)C(F)(F)C(F)(F)C(F)(F)C(F)(F)C(F)(F)F", "outcome": "inactive"}
{"smiles": "CCCCNc1ccccc1", "outcome": "inactive"}
{"smiles": "C=CC(F)(F)C(F)(F)C(F)(F)C(F)(F)C(F)(F)C(F)(F)C(F)(F)C(F)(F)C=C", "outcome": "inactive"}
{"smiles": "O[Si](c1ccccc1)(c1ccccc1)c1ccccc1", "outcome": "inactive"}
{"smiles": "FC(F)(F)C(F)(F)C(F)(F)C(F)(F)C(F)(F)C(F)(F)C(F)(F)C(F)(F)CCS", "outcome": "inactive"}
{"smiles": "Nc1ccc([N+](=O)[O-])cc1O", "outcome": "inactive"}
{"smiles": "OCC(F)(F)C(F)(F)C(F)(F)C(F)(F)C(F)(F)C(F)F", "outcome": "inactive"}
{"smiles": "O=C(O)C(F)(OC(F)(F)C(F)(OC(F)(F)C(F)(F)C(F)(F)F)C(F)(F)F)C(F)(F)F", "note": "(stereo not given)", "outcome": "inactive"}
{"smiles": "O=C(O)C=C(C(F)(F)F)C(F)(F)F", "outcome": "inactive"}
{"smiles": "FC1CC(F)(F)C(F)(F)C1(F)F", "note": "(stereo not given)", "outcome": "inactive"}
{"smiles": "OCCCC(F)(F)C(F)(F)C(F)(F)F", "outcome": "inactive"}
{"smiles": "C=C(C)C(=O)OCC(F)(F)C(F)(F)C(F)(F)C(F)(F)C(F)(F)C(F)(F)C(F)(F)F", "outcome": "inactive"}
{"smiles": "CC(C)(C)C(=O)CC(=O)C(F)(F)C(F)(F)C(F)(F)F", "outcome": "inactive"}
{"smiles": "CCCCCCC(C)OC(=O)CCCCC(=O)OC(C)CCCCCC", "note": "(stereo not given)", "outcome": "inactive"}
{"smiles": "CCO[Si](CCC(F)(F)C(F)(F)C(F)(F)C(F)(F)C(F)(F)C(F)(F)F)(OCC)OCC", "outcome": "inactive"}
{"smiles": "O=C(O)C(F)(F)C(F)(F)C(F)F", "outcome": "inactive"}
{"smiles": "C=C(C)C(=O)OCC(F)(F)C(F)(F)C(F)(F)F", "outcome": "inactive"}
{"smiles": "FC(F)(F)C(F)(F)C(F)(F)C(F)(F)C(F)(F)C(F)(F)C(F)(F)I", "outcome": "inactive"}
{"smiles": "N=C(N)C(F)(F)C(F)(F)C(F)(F)C(F)(F)C(F)(F)C(F)(F)C(F)(F)F", "outcome": "inactive"}
{"smiles": "CCN(CC)c1ccc2c(C)cc(=O)oc2c1", "outcome": "inactive"}
{"smiles": "C=C(C)C(=O)OCCC(F)(F)C(F)(F)C(F)(F)C(F)(F)C(F)(C(F)(F)F)C(F)(F)F", "outcome": "inactive"}
{"smiles": "O=C(O)C(F)(F)C(F)(F)C(F)(F)C(F)(F)C(F)(F)C(F)(F)C(F)(F)C(F)(F)C(F)(F)C(F)(F)C(F)(F)C(F)(F)F", "outcome": "inactive"}
{"smiles": "OCC(F)(F)C(F)(F)C(F)(F)F", "outcome": "inactive"}
{"smiles": "NC(=O)C(F)(F)C(F)(F)C(F)(F)C(F)(F)F", "outcome": "inactive"}
{"smiles": "FC(F)(I)C(F)(F)C(F)(F)C(F)(F)I", "AC50": "56 µM (active) and 47.7 µM (active) and 46.9 µM (active)"}
{"smiles": "CCc1ccc(C(c2ccc(CC)cc2)C(Cl)Cl)cc1", "outcome": "inactive"}
{"smiles": "O=C(O)C(F)(OC(F)(F)C(F)(OC(F)(F)C(F)(OC(F)(F)C(F)(F)C(F)(F)F)C(F)(F)F)C(F)(F)F)C(F)(F)F", "note": "(stereo not given)", "outcome": "inactive"}
{"smiles": "O=C(O)C(F)(F)C(F)(F)C(F)(F)C(F)(F)C(F)(F)C(F)(F)C(F)(F)C(F)(F)Cl", "AC50": "30 µM (active) and 47.9 µM (active)"}
{"smiles": "O=S(=O)(O)C(F)(F)C(F)(F)C(F)(F)C(F)(F)C(F)(F)C(F)(F)C(F)(F)F", "outcome": "inactive"}
